Potency and outcome data for nine molecules are collected here from PubChem BioAssay (Tox21).

Several values for one entry are separate records, joined by “and”; a condition that tells them apart may be missing. Equal values may be shown once. Records with an inconclusive call do not appear. Activity calls are given as the source filed them. Unless noted, the call rests on the fitted dose curve.

Assay [1] in a line: qHTS assay to identify small molecule antagonists of the vitamin D receptor (VDR) signaling pathway - cell viability counter screen (AID 743225; active means well fitted curve in the direction sought with a large enough effect in the repeat runs; an effect the other way counts as inactive or inconclusive; further: nearly all actives have a fitted effect of over 50% in size). In short, it runs like this:
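Cells (VDR-UAS-bla HEK 293T) are plated, rested 4 h at 37C, dosed with compound and 3 nM final 1-alpha,25-dihydroxy vitamin D3, and incubated 16 h. Viability is taken from CellTiter-Glo luminescence in the reporter wells.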
On the technique in general: qHTS replaces the single test concentration by a dilution series.

Assay [2] in a line: qHTS assay to identify small molecule agonists of the NFkB signaling pathway (AID 1159509; active means well fitted curve in the direction sought with a large enough effect in the signal ratio in the repeat runs, not every such curve was filed as active; the % refers to the signal ratio; further: series mostly up to about 61 µM). Put shortly: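 Agonist activity was read as beta-lactamase-driven FRET change (460 and 530 nm emission, 405 nm excitation) following 1.5 hr substrate loading at room temperature. Beforehand, ME-180 NFkB-bla reporter cells were treated with compounds for 5 hr at 37 C.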
Assay [3] in a line: qHTS assay to identify small molecule antagonists of the retinoid-related orphan receptor gamma (ROR-gamma) signaling pathway - cell viability counter screen (AID 1159520; active means well fitted curve in the direction sought with a large enough effect in the repeat runs; an effect the other way counts as inactive or inconclusive; further: nearly all actives have a fitted effect of over 50% in size). Put shortly:
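Tet-on ROR gamma CHO cells were given compounds for 2 hr, then doxycycline hyclate at 1 uM final, and incubated 16 hr at 37 C. Viability was measured as ATP content by CellTiter-Glo luminescence.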

Assay [4] addresses Nuclear receptor ROR-gamma (Homo sapiens) (UniProt P51449). As to the kind of experiment: qHTS assay to identify small molecule antagonists of the retinoid-related orphan receptor gamma (ROR-gamma) signaling pathway (AID 1159521; active means well fitted curve in the direction sought with a large enough effect in the repeat runs; an effect the other way counts as inactive or inconclusive; further: nearly all actives have a fitted effect of over 50% in size; further: potency means the concentration at half of the fitted maximal effect). Put shortly:
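RORγ antagonism is scored from reduced reporter luminescence in Tet-on CHO cells. Induction used 1 uM final doxycycline hyclate for 16 h at 37 C, following a 2 h compound exposure.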

Assay [5] can be described thus: qHTS assay to identify small molecule agonists of the AP-1 signaling pathway - cell viability counter screen (AID 1159525). Further: nearly all actives have a fitted effect of over 55% in size. In short, it runs like this: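 Same-well cytotoxicity counter screen of the Tox21 10K library in ME-180 cells. The readout is ATP-dependent luminescence after 5 h compound treatment. Data are normalised to DMSO and tetra n-octyl ammonium bromide controls.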

Assay [6] addresses Retinoic acid receptor RXR-alpha (Homo sapiens) (UniProt P19793). As to the kind of experiment: qHTS assay to identify small molecule agonists of the RXR signaling pathway (AID 1159527). Further: nearly all actives have a fitted effect of over 35% in size. In short, it runs like this:
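qHTS of the Tox21 10K library in GeneBLAzer RXR-alpha HEK 293T cells carrying a beta-lactamase reporter […]; 16 hr treatment, 9-cis retinoic acid as agonist control, FRET read-out.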

The nature of assay [7]: qHTS assay to identify small molecule agonists of the endoplasmic reticulum stress response signaling pathway (AID 1159516; active means well fitted activation curve with a large enough effect in the signal ratio in the repeat runs, not every such curve was filed as active; the % refers to the signal ratio). Put shortly:
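Cells are seeded at 1,500 per well and incubated overnight. Compounds in DMSO are added for 5 hr at 37 C, then beta-lactamase FRET substrate for 2 hr at room temperature, and fluorescence at 460 and 530 nm is measured.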

Assay [8] in a line: qHTS assay to identify small molecule agonists of the AP-1 signaling pathway (AID 1159526).
Assay [9] can be described thus: qHTS assay to identify small molecule agonists of the endoplasmic reticulum stress response signaling pathway - cell viability counter screen (AID 1159517).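 Further: HeLa cells carrying an ER stress response element beta-lactamase reporter; series mostly up to about 61 µM; nearly all actives have a fitted effect of over 50% in size.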 Put shortly: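 In parallel with the ESRE reporter read, cytotoxicity was scored by CellTiter-Glo luminescence (30 min, room temperature) on HeLa ESRE-bla cells dosed for 5 hr.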

Chain of Retinoic acid receptor RXR-alpha (Homo sapiens) (P19793 whole entry, looked up): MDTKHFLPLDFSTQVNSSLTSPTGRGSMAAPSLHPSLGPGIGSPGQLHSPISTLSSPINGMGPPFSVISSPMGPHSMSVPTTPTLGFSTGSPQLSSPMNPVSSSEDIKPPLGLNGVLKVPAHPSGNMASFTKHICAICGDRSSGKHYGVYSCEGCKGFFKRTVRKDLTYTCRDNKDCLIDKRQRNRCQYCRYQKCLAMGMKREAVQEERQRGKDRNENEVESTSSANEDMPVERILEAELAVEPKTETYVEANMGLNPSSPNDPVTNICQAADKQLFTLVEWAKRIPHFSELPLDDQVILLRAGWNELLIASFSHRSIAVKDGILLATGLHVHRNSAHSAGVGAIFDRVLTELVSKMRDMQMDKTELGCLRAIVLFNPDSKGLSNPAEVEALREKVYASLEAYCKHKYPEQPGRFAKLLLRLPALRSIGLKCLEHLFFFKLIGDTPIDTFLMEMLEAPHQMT

With `CC(C)N(C(=O)SCC(Cl)=C(Cl)Cl)C(C)C`, the Potency result in assay [1], in [3], in assay [4], in [5] and in [6] was “inactive” throughout. Further, the molecule was called inactive in assay [2].
`CCN(CC)C(=O)SCc1ccc(Cl)cc1`: the Potency result in assay [1], in assay [3], in [4], in [5] and in assay [6] was “inactive” throughout. Moreover, the outcome in assay [2], in [7] and in [8] was inactive.
`O=C(O)CC[N+](=O)[O-]`: the Potency result in [1], in assay [9], in assay [3], in assay [4], in assay [5] and in [6] was “inactive” throughout. The result in assay [2], in [7] and in [8] was inactive.
`Cc1cccc(N)c1N`: the Potency entry in assay [1], in assay [9], in assay [3], in [4] and in [5] was “inactive” throughout. Besides, the call in [2], in assay [7] and in assay [8] was inactive.
`C=C(C)[C@H]1Cc2c(ccc3c2O[C@@H]2COc4cc(OC)c(OC)cc4[C@@H]2C3=O)O1`: the Potency entry in [1], in assay [9], in [3] and in [5] was “inactive” each time. The outcome in assay [2], in assay [7] and in assay [8] was inactive. Further, the Potency in assay [4] is 34.8 nM (active) and 770 nM (active) and 10.6 nM (active).
Turning to `CCN(CC)C(=O)/C(Cl)=C(\C)OP(=O)(OC)OC`, the Potency result in assay [1], in assay [9], in assay [3], in assay [4], in assay [5] and in [6] was “inactive” in each case. In addition, the molecule was classed as inactive in assay [2], in [7] and in assay [8].
As for `Nc1ccc(-c2ccccc2)cc1`, the Potency entry in [1], in [9], in assay [3], in [4] and in assay [5] was “inactive” throughout. The molecule was called inactive in assay [2], in [7] and in [8].
For `NNC(=S)NN`, the Potency result in [1], in assay [9], in [3] and in assay [5] was “inactive” in each case. Further, the outcome in [2] and in assay [7] was inactive. The Potency in assay [4] is 56 µM (active).
Consider `CCC(C)(C)c1ccc(O)cc1`, for which the Potency result in assay [1], in assay [9], in assay [3], in assay [4], in assay [5] and in [6] was “inactive” each time. The outcome in assay [2], in [7] and in assay [8] was inactive.
